# The panel holds about 79,000 compounds, 15% with a hit somewhere; the sample as a whole holds those more often. A number with no mark means an inactive call. Active and inactive are the calls of the source. Rule as the data show it: active = growth inhibition above about 70%; inactive = the rest.
# Experiments:
# [1] = NCI Yeast Anticancer Drug Screen. Data for the rad52 strain (AID 147);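 also: 0% = growth of vehicle-treated control cultures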; conditions: S. cerevisiae rad52 mutant growth inhibition, active compounds read high
# In short: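 Genetically altered yeast (DNA damage repair defect) treated with compound; inhibition calculated relative to vehicle.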
# [2] = NCI Yeast Anticancer Drug Screen. Data for the wt1 strain (AID 149);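 also: 0% = growth of vehicle-treated wt1 cultures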; conditions: S. cerevisiae wt1 strain (SPY 50644) growth inhibition, active compounds read high
# In short: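 wt1 yeast, compound-treated; % growth inhibition vs vehicle control.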
# [3] = NCI Yeast Anticancer Drug Screen. Data for the rad50EPP+ strain (AID 151);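 also: 0% = growth of vehicle-treated control cultures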; conditions: S. cerevisiae rad50 mutant strain, active compounds read high
# In short: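 Strain rad50EPP+; compound exposure; % growth inhibition vs vehicle.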
# [4] = NCI Yeast Anticancer Drug Screen. Data for the mgt1 strain (AID 153); conditions: S. cerevisiae mgt1 mutant growth inhibition, active compounds read high
# In short: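 Read-out: yeast growth inhibition vs vehicle control. Strain mgt1, drawn from a panel altered in DNA damage repair or cell cycle control.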
# [5] = NCI Yeast Anticancer Drug Screen. Data for the rad50 strain (AID 155);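 also: 0% = growth of vehicle-only cultures of the same strain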; conditions: S. cerevisiae rad50 strain growth inhibition, active compounds read high
# In short: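 Genetically altered yeast (DNA repair pathway); compound treatment; growth inhibition vs vehicle ctrl.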
# [6] = NCI Yeast Anticancer Drug Screen. Data for the mec2-1 strain (AID 157); conditions: S. cerevisiae mec2-1 strain, active compounds read high
# In short: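 Cells of the genetically defined mec2-1 yeast strain are incubated with test compound. Inhibition of growth is calculated against vehicle-treated controls.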
# [7] = NCI Yeast Anticancer Drug Screen. Data for the rad14 strain (AID 159);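 also: 0% = growth of vehicle-treated control cultures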; conditions: S. cerevisiae rad14 strain growth inhibition, active compounds read high
# In short: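 Test compounds were applied to a repair-deficient yeast strain. Its growth was then compared with that of cultures given vehicle alone, and inhibition was expressed relative to those controls.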
# [8] = NCI Yeast Anticancer Drug Screen. Data for the sgs1 mgt1 strain (AID 161);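 also: 0% = growth of cultures given vehicle only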; conditions: S. cerevisiae sgs1 mgt1 strain, active compounds read high
# In short: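 Read-out: growth inhibition vs vehicle controls. Cells: mutant yeast strain deficient in DNA damage repair.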
# [9] = NCI Yeast Anticancer Drug Screen. Data for the CLN2oe strain (AID 163);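 also: 0% = growth of vehicle-only control cultures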; conditions: S. cerevisiae CLN2oe strain, active compounds read high
# In short: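 Strain altered in cell-cycle control, incubated with compound; growth compared to solvent-treated controls.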
# [10] = NCI Yeast Anticancer Drug Screen. Data for the cln2 rad14 strain (AID 165);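 also: 0% = growth equal to vehicle treated cultures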; conditions: S. cerevisiae cln2 rad14 strain, active compounds read high
# In short: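 The screen exposed genetically defined yeast (cln2 rad14) to test compounds and scored growth inhibition relative to vehicle-treated controls.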
# [11] = NCI Yeast Anticancer Drug Screen. Data for the bub3 strain (AID 167); conditions: S. cerevisiae bub3 mutant strain, active compounds read high
# In short: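 Yeast carrying a defined mutation is treated with each compound, and growth is compared with that of vehicle-exposed cells to give inhibition.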
# [12] = NCI Yeast Anticancer Drug Screen. Data for the wt2 strain (AID 169);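 also: 0% = growth of vehicle-treated yeast cultures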; conditions: S. cerevisiae wt2 strain growth inhibition, active compounds read high
# In short: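 Steps: yeast strain treated with compound; growth recorded; inhibition calculated relative to cultures given vehicle alone.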
# [13] = NCI Yeast Anticancer Drug Screen. Data for the mlh1 strain (AID 171);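 also: 0% = growth of vehicle-treated control cultures of the same strain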; conditions: S. cerevisiae mlh1 strain growth inhibition, active compounds read high
# In short: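 Yeast screen: mutant strain plus compound, growth scored against vehicle control wells.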
# [14] = NCI Yeast Anticancer Drug Screen. Data for the sgs1 strain (AID 173);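 also: 0% = growth of vehicle-only control cultures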; conditions: S. cerevisiae sgs1 mutant, active compounds read high
# In short: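 Inhibition of yeast growth served as the measure. The mutant strain was treated with each compound, and growth was normalised to cultures receiving vehicle alone.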
# [15] = NCI Yeast Anticancer Drug Screen. Data for the mlh1 rad18 strain (AID 175); conditions: S. cerevisiae mlh1 rad18 strain growth inhibition, active compounds read high
# In short: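 Compound-treated yeast growth, normalised to vehicle controls. Strain bears defined DNA repair mutations.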
# [16] = NCI Yeast Anticancer Drug Screen. Data for the rad18 strain (AID 177); conditions: S. cerevisiae rad18 mutant growth inhibition, active compounds read high
# In short: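 Inhibition values reflect reduced yeast growth compared with vehicle-treated controls, using a strain engineered with a DNA damage repair defect.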
# [17] = at 5.0 µM (retest, dose inferred, filed as 0.5)
# [18] = at 50.0 µM (retest, dose inferred, filed as 5.0)
smiles,measurement,setting,value
NC(N)=NC(N)=Nc1ccccc1 (tested in a mixture with another compound),growth inhibition,[1]; at 1.2 µM,-3%
same,growth inhibition,[1]; at 3.7 µM,-5%
same,growth inhibition,[1]; at 11.0 µM,-7%
same,growth inhibition,[1]; at 33.0 µM,2%
same,growth inhibition,[1]; at 100.0 µM,48%
same,growth inhibition,[2]; at 1.2 µM,-1%
same,growth inhibition,[2]; at 3.7 µM,-1%
same,growth inhibition,[2]; at 11.0 µM,0%
same,growth inhibition,[2]; at 33.0 µM,11%
same,growth inhibition,[2]; at 100.0 µM,32%
same,growth inhibition,[3]; at 1.2 µM,-1%
same,growth inhibition,[3]; at 3.7 µM,-2%
same,growth inhibition,[3]; at 11.0 µM,-16%
same,growth inhibition,[3]; at 33.0 µM,-9%
same,growth inhibition,[3]; at 100.0 µM,18%
same,growth inhibition,[4]; at 1.2 µM,-1%
same,growth inhibition,[4]; at 3.7 µM,-2%
same,growth inhibition,[4]; at 11.0 µM,0%
same,growth inhibition,[4]; at 33.0 µM,6%
same,growth inhibition,[4]; at 100.0 µM,41%
same,growth inhibition,[5]; at 1.2 µM,2%
same,growth inhibition,[5]; at 3.7 µM,-3%
same,growth inhibition,[5]; [17],-2%
same,growth inhibition,[5]; at 11.0 µM,1%
same,growth inhibition,[5]; at 33.0 µM,1%
same,growth inhibition,[5]; [18],7%
same,growth inhibition,[5]; at 50.0 µM,56.6%
same,growth inhibition,[5]; at 100.0 µM,55%
same,growth inhibition,[6]; at 1.2 µM,3%
same,growth inhibition,[6]; at 3.7 µM,3%
same,growth inhibition,[6]; [17],4%
same,growth inhibition,[6]; at 11.0 µM,4%
same,growth inhibition,[6]; at 33.0 µM,12%
same,growth inhibition,[6]; [18],16%
same,growth inhibition,[6]; at 50.0 µM,35.7%
same,growth inhibition,[6]; at 100.0 µM,48%
same,growth inhibition,[7]; at 1.2 µM,-1%
same,growth inhibition,[7]; at 3.7 µM,-15%
same,growth inhibition,[7]; at 11.0 µM,-11%
same,growth inhibition,[7]; at 33.0 µM,-19%
same,growth inhibition,[7]; at 100.0 µM,60%
same,growth inhibition,[8]; [17],3%
same,growth inhibition,[8]; [18],-6%
same,growth inhibition,[8]; at 50.0 µM,66.8%
same,growth inhibition,[9]; at 1.2 µM,-2%
same,growth inhibition,[9]; at 3.7 µM,-6%
same,growth inhibition,[9]; at 11.0 µM,-13%
same,growth inhibition,[9]; at 33.0 µM,-1%
same,growth inhibition,[9]; at 100.0 µM,37%
same,growth inhibition,[10]; [17],33%
same,growth inhibition,[10]; [18],-77%
same,growth inhibition,[10]; at 50.0 µM,23.6%
same,growth inhibition,[11]; at 1.2 µM,-7%
same,growth inhibition,[11]; at 3.7 µM,2%
same,growth inhibition,[11]; [17],20%
same,growth inhibition,[11]; at 11.0 µM,10%
same,growth inhibition,[11]; at 33.0 µM,9%
same,growth inhibition,[11]; [18],6%
same,growth inhibition,[11]; at 50.0 µM,49.8%
same,growth inhibition,[11]; at 100.0 µM,29%
same,growth inhibition,[12]; at 1.2 µM,-1%
same,growth inhibition,[12]; at 3.7 µM,-1%
same,growth inhibition,[12]; at 11.0 µM,3%
same,growth inhibition,[12]; at 33.0 µM,20%
same,growth inhibition,[12]; at 100.0 µM,77% (active)
same,growth inhibition,[13]; at 1.2 µM,5%
same,growth inhibition,[13]; at 3.7 µM,4%
same,growth inhibition,[13]; at 11.0 µM,5%
same,growth inhibition,[13]; at 33.0 µM,-13%
same,growth inhibition,[13]; at 100.0 µM,41%
same,growth inhibition,[14]; at 1.2 µM,2%
same,growth inhibition,[14]; at 3.7 µM,7%
same,growth inhibition,[14]; at 11.0 µM,20%
same,growth inhibition,[14]; at 33.0 µM,49%
same,growth inhibition,[14]; at 100.0 µM,90% (active)
same,growth inhibition,[15]; [17],-4%
same,growth inhibition,[15]; [18],-9%
same,growth inhibition,[15]; at 50.0 µM,47%
same,growth inhibition,[16]; at 1.2 µM,3%
same,growth inhibition,[16]; at 3.7 µM,-3%
same,growth inhibition,[16]; at 11.0 µM,3%
same,growth inhibition,[16]; at 33.0 µM,6%
same,growth inhibition,[16]; at 100.0 µM,61%
